Source: PubChem
Nrf2 inh: Nrf2 pathway inhibition; Potency, µM (titrated, usually from 46 µM), without a hit: at the highest dose activity change, negative = inhibition, hits mostly inhibitors; AID 504444; A549 ARE-Fluc reporter, luciferase luminescence, 18-24 h; 2.1% of 360,000 active; note: potency is the fitted concentration of half-maximal effect; % is set by controls: 0 for no effect and ±100 for the full control effect; nearly all actives have a fitted effect of over 60% in size
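Cells were seeded and rested 2 h, then exposed to compounds for 18-24 h. CellTiter-Fluor was read first as a viability measure. BugLite was added 15 min before the final luminescent read of ARE-luciferase activity in A549 cells.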
IL-2 act: IL-2 activation; IL-2 activation reporter assay, cell-based qHTS; stimulated with anti-CD3/CD4/CD28 beads; in transgenic mouse T cells; activation, % (series mostly up to about 46 µM); 0.065% of 360,000 active; in the data active = activation above about 50%; inconclusive = mostly about 30% to 49%; note: 0% is about no effect
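Unstimulated transgenic mouse T cells preincubated 60 min with compound, then stimulated with anti-CD3/anti-CD4-coated beads plus anti-CD28 for 18 h at 37 degrees C. IL-2 response read as EGFP and DsRed fluorescence by plate cytometry.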
Nrf2 activator: activators of Nrf2 (ARE) signaling | AREc32 ARE-luciferase reporter (MCF7-derived line), luminescence, 24 h | Potency, µM (titrated, usually from 46.1 µM), for the others: top-dose activation, hits mostly activators | 0.31% of 410,000 active | AID 624171; note: potency is the fitted concentration of half-maximal effect; % of control where 0% means no effect; nearly all actives have a fitted effect of over 65% in size
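ARE-driven firefly luciferase activity in AREc32 cells measured after a 24 hr compound exposure at 37 deg C, using Steady-Glo reagent and a 30 min room-temperature hold.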
p53 reactivator: mutant p53 re-activation in reporter cells; H1299 p53-A138V BP100-luciferase reporter, luminescence, 24 h; Potency, µM (titrated, usually from 92.2 µM), for inactives: top-dose activity change, positive = activation, usual class: activators; 0.063% of 320,000 active; note: potency is the fitted concentration of half-maximal effect; % of control where 0% means no effect; nearly all actives have a fitted effect of over 45% in size
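p53-null H1299 cells stably carrying temperature-sensitive p53-A138V and a BP100-luciferase reporter were pinned with compounds (4-point, 1:5 series) and held 24 hrs at 37 deg C. Luminescence was read 10 min after detection reagent.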
BRCA1 expr act: BRCA1 expression activation. Potency, µM (titrated, usually from 46.1 µM), inactives show at the highest dose activation, actives largely listed as activators. 1.1% of 380,000 active. MCF7-BRCA1-FFLuc reporter, luminescence, 48 h; response scale: scaled: vehicle 0%, 10 µM genistein 100%. AID 624202; note: potency is the fitted concentration of half-maximal effect; nearly all actives have a fitted effect of over 80% in size
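Luminescence from a BRCA1-driven firefly luciferase in MCF7 cells was the read-out, taken 15 min after substrate addition following 48 h compound exposure at 37 °C. Data were normalized to a 10 microM genistein control and DMSO vehicle.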
A549 tox: kills or reduces viability of A549 cells in Nrf2 counter-screen; A549 ARE-Fluc cells, CellTiter-Fluor viability, 18-24 h; Potency, µM (top dose mostly 46 µM), inactives show at the highest dose activity change, negative = cytotoxicity, usual class: inhibitors; 0.16% of 390,000 active; AID 504648; note: potency is the fitted concentration of half-maximal effect; % is set by controls: 0 for no effect and ±100 for the full control effect
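A549 ARE-Fluc cells in 5% FBS OPTI-MEM, 5000 cells/well, rested 2 h then exposed to compounds in concentration-response for 18-24 h at 37 °C. Viability by CellTiter-Fluor fluorescence (Ex 405/Em 525) after 30 min; luciferase luminescence (BugLite, 15 min, RT) read afterwards.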
Starred values were filed as active, the others as inactive; ? = inconclusive; / = no result given; [ ] = another dose, or the depositor's remark. Shown are actives, neighbours in structure and some others; about 3.2% of the full set was active somewhere. Unless noted, calls come from the whole dose curve; as a rule, active = well fitted curve in the direction sought with a large enough effect; inconclusive = small, poorly fitted or top-dose-only effect, or another doubt; inactive = no such curve, though single readings can be large; an effect the other way counts as inactive or inconclusive.

SMILES	Nrf2 inh	IL-2 act	Nrf2 activator	p53 reactivator	BRCA1 expr act	A549 tox
Cc1ccc(OCC(=O)Nc2ccc(N3CCN(C(=O)c4ccco4)CC3)cc2)cc1C	?	0	2%	0%	-34%	-6%
C=CCn1c(C)cc(C(=O)COc2ccc(N(C)S(=O)(=O)c3ccc(NC(C)=O)cc3)cc2)c1C	16µM*	-1	25%	-8%	-43%	-23%
CCCCN(CCCNC(=O)c1c(C)oc2nc[nH]c(=O)c12)Cc1ccccc1	8%[9.27 µM]	/	-1%	/	/	2%
O=C(OCC#CCSc1nnc(-c2cccc3ccccc23)o1)c1ccc(OC(F)(F)F)cc1	-12%	/	/	/	/	4%
C=C1CCN(C(CC(C)C)C(=O)NCCCc2ccccc2)S(=O)(=O)c2ccccc21 (stereo unspecified)	20%	/	/	/	/	29%
CCn1c2ccccc2c2cc(NC(C)=O)ccc21	/	0	0%	-1%	3%	-1%
Cc1ccc(NC(=O)CSCc2cc(=O)c3ccccc3[nH]2)c(C)c1	/	/	9%	/	/	4%
Cn1nc(C(=O)N2CCCC2)c2ccccc2c1=O	11%	-1	0%	-1%	-9%	-4%
O=C(Nc1ccc(Br)c(Cl)c1)C1CC1	15µM*	0	2%	3%	-31%	-10%
COc1cccc(CNc2nc3ccccc3c3nc(-c4cccc(C)c4)nn23)c1	?	/	25%	/	/	10%
S=C(NCc1ccccn1)Nc1ccccc1Cl	9%	-1	2%	3%	50%	2%
FC(F)(F)c1cccc(N2CCN(C(=S)NC3CCCCC3)CC2)c1	16µM*	0	0%[9.22 µM]	3%	-68%	-16%
Cc1cc(NC(=O)c2ccccc2)c(Cl)cc1N	8.2µM*	1	-3%	-8%	-59%	1%
N#Cc1ccccc1COc1ccc(/C=C/C(=O)O)cc1	2.3µM*	-1	-2%	-11%	-82%	0%
CCN(C(=O)Cn1nc(Cc2ccncc2)c2ccccc2c1=O)c1cccc(Cl)c1	-25%	/	3%	/	/	3%
CC1Sc2ccc(S(=O)(=O)CCC(=O)N3CCN(c4cccc(Cl)c4)CC3)cc2NC1=O (stereo unspecified)	16µM*	0	0%	-4%	-44%	?
OC(C[n+]1cccc(Br)c1)c1ccccc1 (stereo unspecified)	/	/	/	/	-8%	/
CCn1c(SCC(=O)N/N=C/C=C\c2ccco2)nc2ccccc21	?	-4	3.5µM*	16%	-14%	0%
COc1ccc2nc3oc(C(=O)N4CCCCC4)cc3cc2c1	?	-3	0%	?	7.1µM*	6%
Cc1ccc2nc(SCc3nc(-c4ccccc4C)no3)[nH]c2c1	?	/	0%	/	-15%	-1%
O=C(Nc1cccs1)Nc1ccccc1Cl	-29%	0	24%	10%	27%	-13%
COc1ccccc1CNC(=O)c1cnn(-c2ccc(F)cc2F)c1C1CCN(C(=O)OC(C)(C)C)CC1	?	/	4%	/	/	-15%
O=[N+]([O-])c1cccc(/C=N/Nc2ccccn2)c1	?	1	?	1%	28%	1%
CCOc1cc(C2Nc3ccccc3C(=O)N2c2ccccc2)c(Br)cc1OCC(=O)O (stereo unspecified)	-9%	1	0%	23%	60%	7%
CCC1CCCCN1C(=O)c1ccc2nc(Cc3ccc(OC)cc3)oc2c1 (stereo unspecified)	?	-2	4%	23%	11µM*	6%
SMILES	Nrf2 inh	IL-2 act	Nrf2 activator	p53 reactivator	BRCA1 expr act	A549 tox
CCOC(=O)/C(C#N)=C1/C=C(C)NC(c2ccccc2O)=N1	13µM*	-2	0%	-21%	-100%	-4%[1.84 µM]
Cc1ccc(C)c(CN2C(=O)CSc3ccc(C(=O)NCc4ccc(F)cc4)cc32)c1	6%[9.27 µM]	/	-1%	/	2%	0%
COc1cc2c3nnc(-c4ccccc4)c-3cn(Cc3ccccc3F)c2cc1OC	-13%	176*	?	4%	1%	5%
NS(=O)(=O)c1ccc(N/N=C2/CCCCC2C2CCCCC2)c([N+](=O)[O-])c1 (stereo unspecified)	21µM*	0	-2%	-16%	-91%	?
CN(CC(=O)Nc1ccccc1Cl)C(=O)c1cccc(S(=O)(=O)N2CCN(Cc3ccccc3)CC2)c1	15µM*	0	0%	2%	-41%	-5%
O=C(Cc1csc(NC(=O)Nc2ccc(Cl)cc2)n1)NCc1ccccn1	-13%	0	3%	24%	11µM*	-10%
COc1ccc(-n2c(=O)/c(=C\c3cccs3)s/c2=C(/C#N)C(=O)NCCN2CCOCC2)cc1	2%	137*	0%	1%	0%	2%
CC12CCC(=O)C=C1CCC1C2CCC2(C)C(c3csc(N)n3)CCC12 (stereo unspecified)	18µM*	-1	3%	/	-90%	?
COC(=O)c1cn(NC(=O)c2cc([N+](=O)[O-])ccc2F)c(=O)c2ccccc12	5.2µM*	-1	18%	-6%	-92%	-16%
CCOc1ccc(C(=O)C2CCN(CC(=O)Nc3ccccc3N3CCOCC3)CC2)cc1	12µM*	-1	2%	1%	-53%	-14%[1.84 µM]
C/C=C(\C)C(=O)OC1[C@H](OC(C)=O)C2(CO)C(CC1(C)C)C1=CCC3C4(C)CCC(O[C@@H]5O[C@H](C(=O)O)[C@@H](O[C@@H]6O[C@H](CO)[C@@H](O)[C@H](O)[C@H]6O)[C@H](O)[C@H]5O[C@H]5O[C@H](CO)[C@@H](O)[C@H](O)[C@H]5O)[C@](C)(CO)C4CCC3(C)[C@]1(C)C[C@H]2O (stereo partly specified)	18µM*	-1	-3%	/	-86%	?
O=C(c1ccc2c(c1)N(Cc1ccc(Cl)cc1)C(=O)c1ccccc1S2(=O)=O)N1CCOCC1	0%	/	0%	/	-9%	-11%
CNc1snc(C)c1C(=O)OC(C)C(=O)c1ccc(F)cc1 (stereo unspecified)	21µM*	-1	0%	0%	-24%	-5%
COc1cc(/C=N/NC(=O)c2ccc3ccccc3c2)ccc1Oc1ccc([N+](=O)[O-])cn1	?	0	0%	-19%	7%	2%
CCOC(=O)N1CCN(C(=O)CN(c2ccccc2F)S(=O)(=O)c2ccc(C)cc2)CC1	-5%	/	1%	/	/	4%
CCC1=C(CC2NCCc3ccccc32)CC2c3cc(OC)c(OC)cc3CCN2C1 (stereo unspecified)	3.7µM*	-1	-1%	/	-86%	7.3µM*
CN(C(=O)Cc1c[nH]c2ccccc12)C(C(=O)Nc1ccc2c(c1)OCO2)c1ccccc1 (stereo unspecified)	23µM*	-4	4%	11%	-38%	?
O=S(=O)(c1ccc(Br)cc1)N1CCN(S(=O)(=O)c2ccc3c(c2)OCCO3)CC1	16%	/	/	/	/	-3%
Cc1ccc(CSc2nc(=O)c3c(n2C)NC(=O)CC3c2ccc(OC(C)C)cc2)cc1 (stereo unspecified)	-10%	/	1%	/	/	3%
CCN(CC)C(=S)SCC(=O)Nc1ccc(F)cc1	17%	-1	2%	3%	7%	3%
CCC(C(=O)NCc1ccc(OC)c(OC)c1)n1nc(C)c2c(C)n(-c3ccc(C)cc3)nc2c1=O (stereo unspecified)	26µM*	/	0%	/	/	-19%
